# Results taken from PubChem BioAssay (Tox21).
# Values joined by “and” are separate entries in the source; they are usually repeats but may differ in a detail not shown here. Equal values may be shown once. More than one record can exist for a structure, and the calls need not agree. Active and inactive are the calls of the source. Where a call stands in place of a potency, no number is given. Calls follow the shape of the full dose curve.
# Target: Androgen receptor (Homo sapiens) (UniProt P10275)
# Sequence (P10275 whole entry, looked up): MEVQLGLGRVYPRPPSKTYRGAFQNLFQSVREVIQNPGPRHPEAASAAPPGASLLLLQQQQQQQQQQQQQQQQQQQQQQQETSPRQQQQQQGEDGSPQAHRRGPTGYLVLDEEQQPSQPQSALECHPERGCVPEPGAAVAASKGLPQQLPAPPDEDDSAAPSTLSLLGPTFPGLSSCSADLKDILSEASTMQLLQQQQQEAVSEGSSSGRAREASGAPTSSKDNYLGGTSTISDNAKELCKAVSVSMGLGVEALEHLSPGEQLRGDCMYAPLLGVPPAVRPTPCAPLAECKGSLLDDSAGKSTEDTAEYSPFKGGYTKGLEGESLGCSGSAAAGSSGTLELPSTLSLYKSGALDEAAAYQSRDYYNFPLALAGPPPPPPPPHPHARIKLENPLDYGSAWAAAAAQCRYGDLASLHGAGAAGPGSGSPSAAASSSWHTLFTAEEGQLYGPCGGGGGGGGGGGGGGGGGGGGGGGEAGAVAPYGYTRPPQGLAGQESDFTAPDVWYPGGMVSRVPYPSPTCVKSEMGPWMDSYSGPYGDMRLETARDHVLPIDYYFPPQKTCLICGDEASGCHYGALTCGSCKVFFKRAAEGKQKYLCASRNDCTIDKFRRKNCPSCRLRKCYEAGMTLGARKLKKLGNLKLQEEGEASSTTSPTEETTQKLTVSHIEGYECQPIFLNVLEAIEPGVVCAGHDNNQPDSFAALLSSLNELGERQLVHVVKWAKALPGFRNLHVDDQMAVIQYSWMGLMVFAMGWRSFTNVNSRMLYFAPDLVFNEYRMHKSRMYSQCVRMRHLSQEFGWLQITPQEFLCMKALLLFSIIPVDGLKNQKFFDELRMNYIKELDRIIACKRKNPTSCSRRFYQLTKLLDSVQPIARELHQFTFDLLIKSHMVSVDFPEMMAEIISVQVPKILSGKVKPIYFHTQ
# Test: qHTS assay to identify small molecule agonists of the androgen receptor (AR) signaling pathway in the presence of an antagonist (AID 1259381); also: nearly all actives have a fitted effect of over 15% in size
# Settings: MDA-kb2 MMTV-luciferase, AR agonist + nilutamide, 16 h; series mostly up to 92.4 µM
# Source text: National Center for Advancing Translational Sciences [NCATS] NIH Chemical Genomics Center [NCGC] U.S. Environmental Protection Agency [EPA] National Institutes of Environmental Health Sciences [NIEHS] National Toxicology Program [NTP] Assay overview: Androgen receptor (AR) is an important member of nuclear receptor family. Its signaling plays a critical role in AR-dependent prostate cancer and other androgen related diseases. Considerable attention has been given in the past decades to develop methods to study and screen for the environmental chemicals that have the potential to interfere with metabolic homeostasis, reproduction, developmental and behavioral functions. Therefore AR binding assay for screening against androgen agonists and antagonists can be used to identify potential endocrine disruptors. MDA-kb2 cells (from ATCC, deposited by Wilson et al.) are human breast carcinoma cells that were stably transfected with a luciferase reporter gene under control of the MMTV promoter that contains response elements for both androgen receptor (AR) and glucocorticoid receptor (GR). This particular screening for measuring luciferase reporter gene activity using MDA-kb2 cells against Tox21 10K library compounds is a confirmation study on agonist mode screening in the presence of AR-antagonist compound (Nilutamide) at 3.0uM final concentration.
# Assay Protocol Summary: MDA-kb2 cells (cells cultured without CO2) were dispensed at 3,000 cells/well in 4uL of culture medium into white wall/solid-bottom 1536-well plates (Corning Life Sciences, Corning, NY) using a Multidrop Combi (Thermo Fisher Scientific Inc., Waltham, MA) dispenser. The assay plates were incubated at 37C and 0% CO2 for 5hr. One uL of 3.0uM (final concentration) Nilutamide or assay buffer was added using two separate tips of Flying Reagent Dispenser (FRD, Aurora Discovery, San Diego, CA). Then 23nL of compounds dissolved in DMSO at 15 concentrations and positive controls were transferred to the assay plates using a Pintool station (Wako, San Diego, CA). The assay plates were incubated at 37C and 0% CO2 for 16hr. For luciferase read, 4uL/well ONE-Glo reagent (Promega Corporation, Madison, WI) was added to each well of the assay plates using FRD. After 30min incubation at room temperature, the luminescence signal was measured using a ViewLux plate reader (PerkinElmer, Shelton, CT).
# Potency is read from the fitted curve at half-maximal effect.
Structure (SMILES),Potency,activation
CN(C)CCc1c[nH]c2ccc(O)cc12,inactive,–
O=c1c(C2CC(c3ccc(-c4ccc(Br)cc4)cc3)Cc3ccccc32)c(O)sc2ccccc12 (stereo not given),inactive,–
N#CCCO,inactive,–
CC(C)N1C(=O)N(c2ccccc2)CSC1=NC(C)(C)C,inactive,–
N#CSCSC#N,inactive,–
N#Cc1ccccc1N,inactive,–
O=[N+]([O-])c1cc([N+](=O)[O-])c2ccccc2c1,inactive,–
S=C=Nc1cccc2ccccc12,inactive,–
O=C(Cl)c1ccc(Cl)cc1,inactive,–
O=C1c2ccccc2C(=O)C1C(=O)C(c1ccccc1)c1ccc(Cl)cc1 (stereo not given),inactive,–
CCOC(=O)c1ccccc1S(=O)(=O)NC(=O)Nc1nc(Cl)cc(OC)n1,inactive,–
Nc1ccccc1C(=O)Oc1ccc2ccccc2c1,inactive,–
C[C@]12Cc3nonc3C[C@@H]1CC[C@@H]1[C@@H]2CC[C@@]2(C)[C@H]1CC[C@]2(C)O,23.7 nM (active),–
CC[C@H]1C[C@@H]2C[C@H]3c4[nH]c5ccc(OC)cc5c4CCN(C2)[C@@H]13,inactive,–
COc1cccc2c1C(=O)c1c(O)c3c(c(O)c1C2=O)C[C@@](O)(C(=O)CO)CC3OC1CC(N2CCOC(OC)C2)C(O)C(C)O1 (stereo not given in full),inactive,–
CCOc1cc(C(C)(C)C)ccc1C1COC(c2c(F)cccc2F)=N1 (stereo not given),inactive,–
CCOP(=S)(OCC)SCS(=O)(=O)CC,inactive,–
CCSC(C)CC1CC(=O)C(/C(CC)=N/OC/C=C/Cl)=C(O)C1 (stereo not given),inactive,–
C[CH2][Hg][N]1C(=O)C2C(C1=O)C1(Cl)C(Cl)=C(Cl)C2(Cl)C1(Cl)Cl (stereo not given),–,-7.84% [at 19 µM] (inactive)
CCOC(=O)C1(c2ccccc2)CCN(CCC(C#N)(c2ccccc2)c2ccccc2)CC1,inactive,–

Structure (SMILES),Potency,activation
CCOP(=O)(NC(C)C)Oc1ccc(SC)c(C)c1 (stereo not given),inactive,–
O=C(CCl)Nc1ccccc1,inactive,–
CCOC(=O)CC(=O)CCl,inactive,–
COC(=O)N(C(=O)N1COC2(C(=O)OC)Cc3cc(Cl)ccc3C2=N1)c1ccc(OC(F)(F)F)cc1 (stereo not given),inactive,–
CC(=O)C(Cl)(Cl)Cl,inactive,–
Oc1cc(Cl)c(Cl)c(Cl)c1,inactive,–
C=CC(=O)OCC(COC(=O)C=C)(COC(=O)C=C)COC(=O)C=C,inactive,–
Oc1c(Cl)c(Cl)cc(Cl)c1Cl,inactive,–
COP(=O)(OC)SCn1c(=O)oc2cc(Cl)cnc21,inactive,–
COP(N)(=S)OC,inactive,–
CC(=O)O[C@H]1CC[C@@]2(C)C(=CC[C@@H]3[C@@H]2CC[C@]2(C)C(=O)CC[C@@H]32)C1,inactive,–
Clc1ccc(Oc2ccccc2)cc1,inactive,–
Cc1ccc(CCl)cc1,inactive,–
CCc1ccccc1C,inactive,–
COc1cccc(C(=O)CCN[C@@H](C)[C@H](O)c2ccccc2)c1,inactive,–
N#Cc1ccc(O)cc1,inactive,–
BrCC(Br)c1ccccc1 (stereo not given),inactive,–
CCCCOCN(C(=O)CCl)c1c(CC)cccc1CC,inactive,–
CC1(C)CN=C(NN=C(/C=C/c2ccc(C(F)(F)F)cc2)/C=C/c2ccc(C(F)(F)F)cc2)NC1,inactive,–
C[C@H]1O[C@@H](O[C@H]2[C@@H](O)C[C@H](O[C@H]3[C@@H](O)C[C@H](O[C@H]4CC[C@@]5(C)[C@H](CC[C@@H]6[C@@H]5CC[C@]5(C)[C@@H](C7=CC(=O)OC7)CC[C@]65O)C4)O[C@@H]3C)O[C@@H]2C)C[C@H](O)[C@@H]1O,inactive and 237 nM (active),–
